Potency and affinity values are given separately. Calls of active or inactive are those of the source.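 How the source made its calls: active means every repeat run showing a signal drop whose fitted half-maximal concentration is at most twice the top tested concentration; inconclusive means repeat runs disagree, or flat partial drop, or poor fit; inactive means the rest.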
assay: general mammalian cell viability loss – activator set, cherry-pick, cytotoxicity control for miR-122 modulator project, dose response (AID 720690); conditions: HEK293T viability, CellTiter-Glo luminescence, 48 h; series mostly up to 26 µM

Structure (SMILES)	outcome
COCC(=O)N1[C@H](CO)[C@H]2c3ccccc3N(C(=O)C3CC3)C[C@H]21	inactive
COC(=O)C[C@H]1CC[C@@H]2[C@H](COc3ccc(NC(=O)c4cc(F)cc(F)c4)cc3C(=O)N2C)O1	inactive
COCC(=O)NC[C@H]1[C@@H](c2ccc(C3=CCCC3)cc2)[C@@H](CO)N1C(=O)C1CC1	inactive
COCC(=O)N(C)C[C@H]1Oc2cc(-c3ccccc3F)ccc2S(=O)(=O)N([C@@H](C)CO)C[C@H]1C	inactive
O=C(NC[C@@H]1N[C@@H](CO)[C@H]1c1ccccc1)C1CCC1	inactive
CC(=O)N1[C@H](CO)[C@@H](c2ccccc2)[C@H]1CN(C(=O)NC(C)C)C1CCCC1	inactive
CN1C(=O)c2cc(NC(=O)c3ccccc3F)ccc2OC[C@H]2O[C@H](CC(=O)NCc3ccc4c(c3)OCO4)CC[C@@H]21	inactive
COc1nnc(-c2ccc(N3CCOCC3)c(NC(=O)c3ccccc3)c2)c2ccccc12	inactive
CCNC(=O)C[C@H]1CC[C@H]2[C@H](COc3ccc(NS(C)(=O)=O)cc3C(=O)N2C)O1	inactive
CN1C(=O)c2cc(NC(=O)c3cccs3)ccc2OC[C@@H]2O[C@@H](CC(=O)O)CC[C@H]21	inactive
COc1cc(-c2nnc(-c3ccco3)o2)ccc1OCc1ccccc1	inactive

— PubChem BioAssay AID720690 (Broad Institute, 2013)
